Compound activity: PubChem, National Center for Advancing Translational Sciences (NCATS)
The entries come from a sample that favours hits as a whole.
KDM5B inh = inhibitors of human KDM5B histone demethylase | Q9UGL1 | KDM5B demethylase, FDH-coupled NADH fluorescence (FDH is formaldehyde dehydrogenase) | Potency, µM (top dose mostly 57.7 µM), actives largely listed as inhibitors | hit rate 2.6% among 220,000; active means well fitted inhibition curve with a large enough effect; further: 0% is about no effect; nearly all actives have a fitted effect of over 70% in size
Target sequence (Q9UGL1 whole entry, looked up): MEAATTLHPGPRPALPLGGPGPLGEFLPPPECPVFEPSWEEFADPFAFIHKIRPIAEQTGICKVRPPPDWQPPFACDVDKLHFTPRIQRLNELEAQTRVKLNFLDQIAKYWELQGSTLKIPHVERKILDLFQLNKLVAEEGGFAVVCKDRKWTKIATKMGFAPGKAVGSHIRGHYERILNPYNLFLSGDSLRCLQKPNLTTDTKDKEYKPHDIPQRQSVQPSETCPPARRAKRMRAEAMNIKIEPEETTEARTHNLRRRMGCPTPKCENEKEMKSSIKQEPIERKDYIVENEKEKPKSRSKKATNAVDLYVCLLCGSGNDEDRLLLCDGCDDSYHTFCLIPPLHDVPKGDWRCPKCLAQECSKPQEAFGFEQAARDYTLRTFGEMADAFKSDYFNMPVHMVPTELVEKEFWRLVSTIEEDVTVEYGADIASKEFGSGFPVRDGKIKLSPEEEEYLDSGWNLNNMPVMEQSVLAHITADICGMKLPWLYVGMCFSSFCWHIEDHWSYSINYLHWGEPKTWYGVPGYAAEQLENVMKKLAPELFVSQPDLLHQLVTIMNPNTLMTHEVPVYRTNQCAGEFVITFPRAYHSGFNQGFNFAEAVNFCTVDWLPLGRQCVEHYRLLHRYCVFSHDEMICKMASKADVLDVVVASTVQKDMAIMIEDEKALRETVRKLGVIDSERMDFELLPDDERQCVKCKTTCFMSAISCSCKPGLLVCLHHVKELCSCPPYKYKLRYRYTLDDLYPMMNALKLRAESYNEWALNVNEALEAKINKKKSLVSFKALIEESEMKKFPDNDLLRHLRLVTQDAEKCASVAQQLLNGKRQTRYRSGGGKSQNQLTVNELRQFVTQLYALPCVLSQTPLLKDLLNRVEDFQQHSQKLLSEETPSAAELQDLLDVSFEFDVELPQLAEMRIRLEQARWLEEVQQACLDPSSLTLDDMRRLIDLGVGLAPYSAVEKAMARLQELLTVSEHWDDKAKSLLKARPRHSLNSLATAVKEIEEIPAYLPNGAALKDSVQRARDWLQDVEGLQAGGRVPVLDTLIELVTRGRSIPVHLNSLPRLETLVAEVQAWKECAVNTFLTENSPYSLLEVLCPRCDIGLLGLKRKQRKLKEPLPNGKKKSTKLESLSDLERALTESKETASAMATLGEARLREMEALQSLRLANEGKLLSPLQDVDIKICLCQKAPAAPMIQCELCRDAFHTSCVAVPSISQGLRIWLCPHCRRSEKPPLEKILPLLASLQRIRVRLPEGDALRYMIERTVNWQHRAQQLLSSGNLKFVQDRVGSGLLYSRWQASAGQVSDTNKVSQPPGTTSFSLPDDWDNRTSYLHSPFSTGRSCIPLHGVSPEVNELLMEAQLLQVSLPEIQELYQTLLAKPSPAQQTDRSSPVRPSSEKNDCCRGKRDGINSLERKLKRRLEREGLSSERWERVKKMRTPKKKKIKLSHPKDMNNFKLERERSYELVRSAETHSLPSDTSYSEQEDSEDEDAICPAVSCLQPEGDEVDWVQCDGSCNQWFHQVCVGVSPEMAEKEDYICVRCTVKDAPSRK
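Compound dilutions met 200 nM (final) KDM5BΔAP for 10 min at room temperature before substrate addition. The substrate mix held 12.5 µM H3K4me3 with cofactors 25 µM α-ketoglutarate and 50 µM Fe²⁺. NADH signal gain over 30 min defined activity.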
The depositor's hits bear a star; i = inactive. Potency means the concentration at half of the fitted maximal effect.

SMILES | KDM5B inh
CCn1nccc1C(=O)N1CCC(Nc2nccnc2OC)CC1 | 28µM*
COc1cccc(-c2cc3c(=O)n(CCNC(=O)c4ccccn4)ccn3n2)c1 | 32µM*
O=C(NCCc1noc(-c2cccnc2)n1)NCc1ccccc1 | i
Cc1nc2ncnn2c(C)c1CCC(=O)N1CCCC(Nc2ccccc2)C1 (centres undefined) | i
COc1ccc(C(=O)N[C@H]2C[C@H]3C(=O)Nc4ccc(-c5ccsc5)cc4C(=O)N3C2)cc1 | i
Cc1cccc(OC(=O)C(c2ccccc2)c2ccccc2)c1 | i
COc1ccc(C(=O)N2CCN(c3nc4nc(C)ccc4o3)CC2)cc1C#N | i
CC(C)CCN1CCOc2cc(C(=O)NCc3cccs3)ccc2C1 | i
O=C1NC[C@H]2CN(Cc3cccc(OC(F)(F)F)c3)CCN12 | i
COc1cccc(CN2CCNc3cnc(Nc4ccccc4)cc3C2)c1 | 35µM*
Cc1cc(C)[n+](C)n1-c1ccccc1 | i
CN1CCCN(C(=O)C2CCOC2)c2ccccc21 (centres undefined) | i
Cc1ccc(-c2ncc(NC(=O)c3cccs3)cn2)cc1 | 32µM*
CSc1ccc(-c2ccc3c(c2)C(=O)N2CC[C@H](NC(=O)C4CCCC4)[C@H]2C(=O)N3)cc1 | 25µM*
CCC(=O)N1CCc2c(C(=O)NCc3cccnc3)cccc21 | i
O=C(NCCc1cccnc1)c1cccc2c1CCN2C(=O)Nc1ccc(F)cc1 | i
CCOC(=O)C1=CN(CC(=O)N(C)c2ccccc2)S(=O)(=O)N=C1C | i
C[C@@H]1CN(c2cc(C3CC3)ncn2)C[C@@]1(O)C1CCC1 | i
CCCc1noc(-c2ccn3c(CNC(=O)CCC4CCCC4)nnc3c2)n1 | 3.5µM*
Cc1cn2nc(-c3nc(C4CCCN(C(=O)c5cccc(Cl)c5)C4)no3)cc2c(=O)[nH]1 (centres undefined) | i
CC(=O)Nc1cccc(-c2ccc3c(n2)CN(Cc2ccccc2)C(=O)CO3)c1 | i
CN(C)CCCNC/C=C/c1ccccc1 | i
CN(c1ccccc1)c1cc(=O)c2ccnc(NCC3CCOCC3)c2o1 | i
Cc1c(C(=O)N2CCC(C)CC2)c(S(=O)(=O)N(Cc2ccccc2)C(C)(C)C)c(C)n1C | i
COc1ccccc1CNC(=O)c1ccc(CS(=O)c2cccc(C)c2)o1 (centres undefined) | i
SMILES | KDM5B inh
NC(=O)Cn1ccc2cc(OCC3CCN(C(=O)C4CC4)CC3)cnc21 | 35µM*
CC(C)c1ccc(CC(=O)N2CCCc3ncc(C(=O)NCCN(C)C)cc32)cc1 | i
C#CCOc1ccccc1-c1c(-c2ccccc2)ncn1CCCO | i
COc1cccc(CN[C@@H]2CCC[C@@H](C(=O)NCc3cc(C)on3)CC(=O)N(C)C2)c1 | i
Cc1nc2ccccc2nc1SCC(=O)N1CCOCC1 | i
COc1ccc(-c2nc(C(=O)NC3CC3)n3ccccc23)cc1 | 32µM*
COc1ccc(-c2cc(-c3cccnc3)cn3cncc23)cc1 | 40µM*
Cc1cccc(-c2nnc(SCC(=O)Nc3c(C)cc(C)cc3C)n2N)c1 | i
O=C(CSc1nc(=O)n(CCN2CCOCC2)c2c1CCC2)Nc1ccc(F)cc1F | i
Cc1noc(C)c1-c1cc2c(cc(C)n2CCN(C)C)c(Nc2ccn(C)n2)n1 | i
CN(C)C(C(=O)NCc1noc(Cc2ccccc2)n1)c1ccc(F)cc1 (centres undefined) | i
O=C(Cc1csc2nc(-c3ccc(Cl)cc3)cn12)NCCc1ccccc1 | i
C=CCNC(=O)c1ccccc1NC(=O)C1CCC1 | i
COc1cccc(C(=O)N2CCCN(c3nc4ncccc4o3)CC2)c1 | i
O=C(NCCc1nc2ccccc2[nH]1)C1CC(=O)N(c2n[nH]c3ccccc23)C1 (centres undefined) | i
Cc1cccc(-n2nc(C3CC3)nc2-c2ccc(-c3nnn(C)n3)cc2)n1 | i
COCCCNC(=O)CCc1ccc2c(c1)CN(S(C)(=O)=O)CCO2 | i
CCn1ccnc1CN(C)c1cc(C2CC(N)C2)nc(COC)n1 (centres undefined) | i
COc1cc(-c2onc(C)c2C(=O)NCC2CCCO2)cc(OC)c1OC (centres undefined) | 28µM*
Cc1nc(N2CCC(NC(=O)Cc3cccc(F)c3)CC2)cc(C(F)(F)F)n1 | i
COCCCNC(=O)[C@H]1CCC[C@H]1NC(=O)c1ccc(OC)nc1 | i
COc1ccc(-c2ccnc3c2c(=O)n(C)c(=O)n3C)cc1OC | i
CC(C)(C)OC(=O)N1CC(Nc2ccccc2O)C1 | 100µM*
Cc1ccc(OCc2ccc(-c3nc(C#N)c(N4CCC(C(N)=O)CC4)o3)o2)cc1C | i
Cc1cc(C(=O)NCc2cccnc2)c2ccccc2n1 | i
COCCOc1cc(C)c2c(c1C)C[C@H]([C@H](C)C(=O)NC1CCCC1)CC2 | i
COc1cc(-c2cccs2)cc2c1OCCN(C(=O)c1ccncc1C)C2 | i
O=C(NCc1ccc(F)cc1Cl)c1noc(-c2ccc3c(c2)OCO3)n1 | 32µM*
CC(C)NC(=O)N[C@H]1CCN2C(=O)c3cc(-c4ccc5c(c4)OCO5)ccc3NC(=O)[C@@H]2C1 | 32µM*
